# Assay results published in PubChem BioAssay AID588497 (NMMLSC, 2011).
# Hit rate of the full screen: of about 360,000 compounds, about 780 (0.22%) were called active. About 4% were inconclusive and are not listed. What follows is part of a selection rich in actives, with near analogues and random picks from the rest. A number with no mark means an inactive call. Cut-off read from the data, not from the text of the source: active = inhibition above about 35% (passing the limit was not always enough); inconclusive = no clear call, values can overlap the other calls.
# Test system: Botulinum neurotoxin type F light chain protease (Clostridium botulinum)
# Assay: BoNT/F light chain protease inhibitors, primary screen, biochemical, flow cytometry, MLPCN library (AID 588497); note: plate controls were buffer without enzyme for full effect and enzyme alone for no effect
# Conditions: Multiplex microsphere protease cleavage assay, at 10 µM, stronger effect = higher value
row,Compound,inhibition
1,COc1ccc(CC(N)c2csc(NC(=O)NC(c3ccccc3)c3ccccc3)n2)cc1 (stereo not given),-27.6%
2,Cc1cccnc1C(NC(=O)C1CCN(Cc2ccc(Cl)c(Cl)c2)CC1)c1ccc(Cl)cc1 (stereo not given),-0.6%
3,O=C(NCCN1CCOCC1)c1ccccc1N1C(=O)[C@@H]2Cc3c([nH]c4ccccc34)C(c3cccc(Cl)c3)N2C1=O (stereo not given in full),-6.1%
4,Cc1cc2nc(-c3ccc(Cl)cc3)c(Cc3cccc(F)c3)n2c(C)c1Br,-1.2%
5,COc1cncc(-c2cnc3sc(NCCc4ccccn4)nn23)c1,-4.1%
6,CCOCCC(=O)Nc1ccc2c(c1)c(=O)n(C)n2-c1ccc2ccccc2c1,-6%
7,CC(=O)N1Cc2cc(C(=O)NCc3cccc(F)c3)nc(-c3cccc(C4=CCCCC4)c3)c2[C@H]1CCO,-0.7%
8,Cc1ccc(CNC(=O)C2CCCN2C(=O)NCc2ccccc2)cc1 (stereo not given),5.7%
9,COc1cc(C(=O)N2CCN(C3CCC(C)CC3)CC2)cc(OC)c1OC (stereo not given),-2.2%
10,CCc1nc2ccccc2n(CCOCCOCCn2c(=O)c(CC)nc3ccccc32)c1=O,-0.5%
11,CC(C)C[C@H]1CNC(=O)C(=O)N1C[C@H]1CCCN1C[C@H](Cc1ccc(O)cc1)N1C[C@H](CC(C)C)N(CC2CCCCCC2)C(=O)C1=O,-9.5%
12,COc1ccc(C(c2nnnn2C2CCCC2)N2CCN(C/C=C/c3ccccc3)CC2)cc1 (stereo not given),-6.6%
13,Cc1ccc(CC2(C)C(=O)Nc3ccc(OC(F)(F)F)cc32)cc1 (stereo not given),-5%
14,OC(c1ccccc1)(c1ccccc1)C1CCN(CCCOc2ccccc2)CC1,0.4%
15,NC(c1csc(NC(=O)Nc2cccc(C(F)(F)F)c2)n1)C1CCCCC1 (stereo not given),-35.6%
16,CC1(Cc2ccccc2C#N)C(=O)Nc2ccc(-c3ccc4[nH]ccc4c3)cc21 (stereo not given),-3.4%
17,COc1ccc(CC(N)c2csc(NC(=O)Nc3ccc(C(C)C)cc3)n2)cc1 (stereo not given),-11.1%
18,CCC/C(C)=N\Nc1nc2c(c(=O)n(C)c(=O)n2C)n1C,46.4% (active)
19,CC(=O)Oc1ccc(NC(=O)CCC2CCCCC2)c(C(=O)O)c1,37.7% (active)
20,CCCCCc1c(-c2cccc(Br)c2)ncn1CCc1ccccc1OC,-6.3%
21,OC(c1ccc(Cl)cc1)c1ncc(-c2ccc(Cl)cc2)[nH]1 (stereo not given),-8.9%
22,Cc1cccc(C)c1Cn1c(C)c(C(=O)NCc2cccc(Cl)c2)sc1=O,-3.1%
23,COc1ccccc1CNC(=O)C1Cc2ccccc2C(=O)O1 (stereo not given),40.9% (active)

row,Compound,inhibition
1,CC(C)Oc1ccc(C(=O)Nc2cc(=O)n(C)c(=O)n2C)cc1,-0.5%
2,CC=CCn1c(SCCCc2ccccc2)nc2c1c(=O)[nH]c(=O)n2C,-3.4%
3,O=C(Nc1nnc([C@H]2C[C@H](O)[C@@H](CO)O2)s1)c1cccc(Cl)c1,2.2%
4,CC(=O)Nc1cc(-c2ccccc2F)cn2c(-c3cccc(C(F)(F)F)c3)cnc12,1.3%
5,CCOC(=O)C(C)n1cnc2c(nnn2-c2cccc(OC)c2)c1=O (stereo not given),18.5%
6,Nc1ccccc1Sc1cc(Cl)nnc1Cl,82.9% (active)
7,CCOc1ccc2[nH]c(=S)sc2c1,4.7%
8,O=C(c1snnc1-c1ccccc1)N1CCOCC1,-9%
9,CCCCC[C@H](C)N1C[C@@H](COCc2ccccc2)Oc2cc(N3CC[C@@H](N(C)C)C3)ccc2S1(=O)=O,-14%
10,C=C1C(=O)OC2C1CCC(C)=CCCC1(C)OC21 (stereo not given),-2.6%
11,CCOCCn1c(-c2ccccc2)nc2ccccc21,65.4% (active)
12,CN(C)c1ccc(/C=C2\NC(=S)N(Cc3ccccc3)C2=O)cc1,35.7% (active)
13,COc1ccccc1CNC(=O)C1CCN(S(C)(=O)=O)CC1,-1.3%
14,O=C(CN1CCN(c2ccccc2O)CC1)NC(=O)NCc1ccccc1,69.8% (active)
15,Cc1c(NC(=O)c2coc(=O)c(Br)c2)c(=O)n(-c2ccccc2)n1C,0.1%
16,O=C1NC[C@H](Cc2ccc(O)cc2)N(C[C@H]2CCCN2C[C@H](Cc2ccccc2)N2C[C@H](Cc3ccccc3)N(CCc3ccccc3)C(=O)C2=O)C1=O,-3.4%
17,Cc1cccc(C)c1NC(=S)N1CCCCCC1,4.7%
18,CCCNC(=O)c1cc2c(c(-c3cccc(-c4ccc(C#N)cc4)c3)n1)[C@@H](CCO)N(C(=O)CC)C2,-8.6%
19,CC(=O)Nc1cccc(-c2ccnc3c2CC(C)(C(=O)NCc2ccccc2)O3)c1 (stereo not given),-1.6%
20,Cc1ccc2[nH]cc(CCNC(=O)c3ccc([N+](=O)[O-])cc3)c2c1,-0.3%
21,COc1ccc(-c2cc(NC(C)=O)c3ncc(-c4cc(OC)c(OC)c(OC)c4)n3c2)cn1,2.1%
22,Cc1nc2c(OCC(=O)C(C)(C)C)cccn2c1N(C)Cc1cccs1,4.6%
23,CCOc1ccc(NC(=O)CC(Cc2ccc(Cl)cc2)C(=O)O)cc1 (stereo not given),42.9% (active)

row,Compound,inhibition
1,CC(C)Oc1cc(F)ccc1-c1cc(C(=O)Nc2cccc(Cl)c2)[nH]n1,-7.1%
2,CN(C)C(=O)c1cccc(-c2cnc3sc(NCc4ccc5c(c4)OCO5)nn23)c1,-7.5%
3,CC(=O)c1cccc(NC(=O)N2CCCC2C(=O)NCCc2ccccc2)c1 (stereo not given),35.3% (active)
4,CN1CCN(c2ccc(NC(=O)c3cc(Cl)c4c(c3)OCCO4)cc2)CC1,-0.9%
5,CC(=O)Nc1cc(-c2ccc(N3CCN(C)CC3)cc2)cn2c(-c3ccc(F)cc3)cnc12,-13.3%
6,CC(NCC(=O)Nc1cc(Cl)cc(Cl)c1)c1ccccc1 (stereo not given),2.2%
7,CC1(C)CC(=O)C=C(N2CCCC2)C1,43.8% (active)
8,CN(C(=O)CN1CCN(c2cc(-c3ccc(OCc4ccccc4)cc3)ncn2)CC1)c1ccccc1,-2.5%
9,CCCCC(=O)N(C)c1c(CC)nc2c(OCc3ccc(Cl)cc3Cl)cccn12,-1.2%
10,CCn1cc(C(=O)N2CCN(C3CCCCC3)CC2)c2cc(OC)c(OC)cc2c1=O,35% (active)
11,Cc1ccc(NC(=O)c2ccco2)cc1,-6%
12,CCC(c1nnnn1-c1ccc2c(c1)OCCO2)N1CCN(c2ccc(C(F)(F)F)cn2)CC1 (stereo not given),6.4%
13,Cc1ccc2[nH]c(=O)c(CN(CCCN(C)C)C(=O)Nc3cccc(Cl)c3)cc2c1,1%
14,Clc1nc(NC2CCCC2)nc(N2CCOCC2)n1,53.9% (active)
15,CC(=NNC(=S)N1CCCCCC1)c1ccccn1,55% (active)
16,CC(=O)Nc1cc(-c2ccccc2N(C)C)cn2c(-c3ccc(F)c(Cl)c3)cnc12,-0.7%
17,Oc1ccccc1N1CCN(C(=S)NCc2ccccc2)CC1,-13.6%
18,NC(c1csc(NC(=O)Nc2ccccc2Oc2ccccc2)n1)c1ccccc1Cl (stereo not given),-12.1%
19,O=C(CNC(=O)c1ccccc1F)c1ccc(Br)cc1,-24.7%
20,CCCCn1nnnc1C(c1cccc(OC)c1OC)N1CCN(C/C=C/c2ccccc2)CC1 (stereo not given),-4.8%
21,CNS(=O)(=O)c1cccc(C(=O)NC2CCCc3ccccc32)c1 (stereo not given),2.8%
22,O=C(COC(=O)c1ccccc1)Nc1ccc(Cl)cc1C(=O)c1ccccc1,-15.4%
23,CCn1cc(C(=O)NCC2COc3ccccc3O2)c2cc(OC)c(OC)cc2c1=O (stereo not given),-4.2%

row,Compound,inhibition
1,Cc1cccc(-c2cnc(C(O)c3ccc4ccccc4c3)[nH]2)c1 (stereo not given),-3.1%
2,CCCc1nc2c3ccccc3ccn2c1Cc1ccccc1C(F)(F)F,1%
3,Cc1cc(C)n2nc(C(=O)N3CCN(Cc4ccc5c(c4)OCO5)CC3)nc2n1,-11.5%
4,O=C1C(Sc2cccc(F)c2)=C[C@@]2(O)CC[C@@H](O)[C@]1(Sc1cccc(F)c1)[C@H]2O,-5.7%
5,CC1=C(C(=O)N(C(C)C)C(C)C)CC(CC(=O)NCCCCc2ccccc2)C(=O)N1CCC1=CCCCC1 (stereo not given),-9.4%
6,O=C(CCC(=O)N1CCN(S(=O)(=O)c2ccccc2)CC1)NC1CCCc2ccccc21 (stereo not given),7.9%
7,CN(Cc1cn(Cc2ccc(C(F)(F)F)cc2)nn1)C1CN(Cc2cn(Cc3ccc(C(F)(F)F)cc3)nn2)S(=O)(=O)C1 (stereo not given),-10.7%
8,CCOc1ccc(CCN2C(=S)N([C@@H](CC(C)C)CN3CCC[C@@H]3CN3C(=S)NC[C@@H]3Cc3ccc(O)cc3)C[C@@H]2CC(C)C)cc1,-7.7%
9,Cc1cc(=O)oc2c3c(cc(OCC(=O)NCC(O)c4ccccc4)c12)OC(C)(C)CC3 (stereo not given),-2%
10,CCCCc1c(-c2ccc(Cl)cc2)ncn1CCc1ccccc1OC,0.1%
11,Cc1ccc(C(NC(=O)C2CCN(CCOc3ccc(Cl)cc3Cl)CC2)c2ccccn2)cc1 (stereo not given),4.2%
12,CCN1CCN(C(C(=O)NC2CCCC2)c2cc3c(cc2[N+](=O)[O-])OCO3)CC1 (stereo not given),35.9% (active)
13,CCCn1nnc2sc3c(c2c1=O)CCC(C)C3 (stereo not given),-1.8%
14,COc1ccc(CN2C3CCCC2CC(NC(=O)c2cccc(F)c2)C3)cc1 (stereo not given),-2.5%
15,Cc1nc2c(OCc3ccc(Cl)cc3Cl)cccn2c1N(C)CC1CC1,-6%
16,O=C(C[n+]1cc(Br)cc2ccccc21)c1ccc(F)cc1,41.8% (active)
17,CCc1nc2ccc(C(=O)NCc3ccc(OC)cc3)cn2c1N(CC)Cc1cccc(Br)c1,-5.2%
18,CC(=O)Nc1ccc(CNc2nc(NCCN(C)C)nc3cc(-c4ccccc4)sc23)cc1,-18.9%
19,COc1ccc(-c2cc(NC=O)c3ncc(-c4cc(OC)c(OC)c(OC)c4)n3c2)c(OC)c1,-7.7%
20,CCc1c(C)nc(N2CCN(Cc3ccccc3)CC2)[nH]c1=O,6.6%
21,OC(c1ccccc1)c1nc(/C=C/c2ccc(C(F)(F)F)cc2)cs1 (stereo not given),-10.4%
